Assay results from PubChem BioAssay (NCI).
About 83,000 compounds went through this panel and 20% of them were active in at least one assay; those are over-represented in the sample as a whole.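 Values shown are percent growth following 48 h exposure of cells in 96-well plates to a single concentration of compound; below 10 was considered active.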 Values without a mark were called inactive. Calls of active or inactive are those of the source.

Tests used:
Experiment in all cases: NCI-60 one-dose screen, 48 h (100 = growth as untreated, 0 = no growth, -100 = all killed)
Conditions in all cases: 10 µM unless noted
DU-145 prostate = tested on: DU-145 prostate
K-562 leukemia = tested on: K-562 leukemia
MALME-3M melanoma = tested on: MALME-3M melanoma
MDA-MB-231 breast = tested on: MDA-MB-231 breast
RXF 393 renal = tested on: RXF 393 renal
SF-268 CNS = tested on: SF-268 CNS
SF-295 CNS = tested on: SF-295 CNS
SF-539 CNS = tested on: SF-539 CNS
UACC-257 melanoma = tested on: UACC-257 melanoma
M14 melanoma = tested on: M14 melanoma
HCT-15 colon = tested on: HCT-15 colon
HT29 colon = tested on: HT29 colon
SNB-75 CNS = tested on: SNB-75 CNS
SNB-19 CNS = tested on: SNB-19 CNS
U251 CNS = tested on: U251 CNS
PC-3 prostate = tested on: PC-3 prostate
SK-MEL-5 melanoma = tested on: SK-MEL-5 melanoma
UACC-62 melanoma = tested on: UACC-62 melanoma
LOX IMVI melanoma = tested on: LOX IMVI melanoma
SK-MEL-28 melanoma = tested on: SK-MEL-28 melanoma

Compound	growth (DU-145 prostate)	growth (K-562 leukemia)	growth (MALME-3M melanoma)	growth (MDA-MB-231 breast)	growth (RXF 393 renal)	growth (SF-268 CNS) [%]	growth (SF-295 CNS)	growth (SF-539 CNS)	growth (UACC-257 melanoma)	growth (M14 melanoma)	growth (HCT-15 colon)	growth (HT29 colon)	growth (SNB-75 CNS)	growth (SNB-19 CNS)	growth (U251 CNS)	growth (PC-3 prostate)	growth (SK-MEL-5 melanoma)	growth (UACC-62 melanoma)	growth (LOX IMVI melanoma)	growth (SK-MEL-28 melanoma)
CCOC(=O)N1CCN(S(=O)(=O)c2oc(-c3ccc(Cl)cc3)nc2C#N)CC1	103%	9.23% (active)	79.8%	93.4%	83.8%	109	102%	89%	84.1%	75.4%	-8.32% (active)	79.3%	87.9%	98.3%	95.9%	93%	97.4%	98.8%	10.8%	105%
CCN(CC)CCNC(=O)c1ccc(-c2nc3ccc4[nH]ncc4c3c3c2CCCC3)cc1	53.5%	30%	79.1%	59.6%	36.4%	58.6	80.2%	61.2%	96.7%	52.9%	28.3%	68.3%	54.2%	85.4%	54.9%	57.2%	69.8%	33.8%	46%	73.2%
C=CCn1c(SCC(=O)Nc2ccc(C(=O)/C=C/c3ccc(OC)cc3)cc2)nnc1-c1ccccc1	93.8%	91.5%	88.2%	76.2%	115%	80.9	90.4%	98.2%	104%	81.5%	83.4%	85.3%	70.6%	83.9%	98.1%	67.1%	92.2%	74.5%	87.2%	89.4%
CC(C)c1ccc(NC(=O)Nc2ccc(NC(=O)c3ccccc3N)cc2)cc1	79.2%	18.2%	72.9%	50.1%	-25.1% (active)	51.8	-27.3% (active)	30.1%	58.6%	34%	50.7%	26.5%	26.3%	55.5%	35.6%	47.6%	24.3%	3% (active)	20.9%	39.9%
CCN(CC)c1ccc(/C=N/NC(=O)c2ccc(Nc3ccnc(C(F)(F)F)c3)cc2)c(O)c1	30.6%	87.2%	14.4%	24.4%	-0.93% (active)	18.5	7.62% (active)	-46.4% (active)	49%	19.3%	19.6%	0.587% (active)	37.1%	15.5%	14%	19.6%	-50.6% (active)	5.86% (active)	-25.4% (active)	47.4%
CN1CCN(CCCOc2ccc3ncnc(Nc4ccc(Oc5cccc(F)c5)c(Cl)c4)c3c2)CC1	15.2%	-30% (active)	-72.4% (active)	-65.4% (active)	-55.7% (active)	40.5	-35% (active)	-75.1% (active)	-59.6% (active)	-75.7% (active)	-3.99% (active)	-25.1% (active)	52.1%	34.8%	8.27% (active)	8.64% (active)	-96.3% (active)	-31.8% (active)	-91.6% (active)	-85.9% (active)
COc1ccc2[nH]cc(-c3nc(-c4cn(C)c5ccncc45)cs3)c2c1	2.58% (active)	-26.3% (active)	86.9%	-61.7% (active)	-86.8% (active)	87.1	76.3%	-70.6% (active)	92.7%	-88.7% (active)	-47.7% (active)	-33.6% (active)	110%	14.6%	-71.5% (active)	48.5%	50.2%	101%	-88.3% (active)	91.4%
O=C(/C=C/c1ccccc1)Nc1ncc(Cc2ccccc2)s1	16%	10.5%	44.3%	33.4%	10.9%	39.4	-10.7% (active)	-22.2% (active)	48.3%	5.78% (active)	14.2%	4.97% (active)	-2.19% (active)	42.6%	9.07% (active)	23.4%	30.6%	3.28% (active)	6.49% (active)	47%
Brc1ccc(-c2cnc3nonc3n2)cc1	87.7%	38.7%	53.9%	69.1%	74.5%	87.1	91.4%	94.8%	66.9%	80.1%	54.8%	70.2%	96%	88.2%	92.5%	57.1%	48.5%	51.7%	38%	104%
COc1cc2c3c(c1O)-c1ccccc1[C@@H]1OC(=O)N(CC2)[C@H]31	120%	112%	103%	93.1%	97.6%	104	103%	108%	95.6%	103%	100%	106%	90.5%	104%	94.8%	70.7%	96.1%	90.1%	99.1%	118%
Cc1cccc(-n2c(C)nc3ccc(N4CCCNC4=O)cc3c2=O)c1	109%	102%	102%	106%	116%	105	101%	91.9%	105%	102%	113%	106%	103%	98.2%	93.4%	100%	102%	97.3%	97.7%	112%
O=C1/C(=C/c2ccccc2)CN(C(=O)c2cccnc2)C/C1=C\c1ccccc1	14.5%	2.62% (active)	23.9%	3.84% (active)	-64.1% (active)	17.4	-8.61% (active)	-4.29% (active)	23.9%	-41.5% (active)	-5.39% (active)	-34% (active)	81.6%	6.39% (active)	-23.8% (active)	-17.6% (active)	-39.1% (active)	-46.2% (active)	-84% (active)	-9.39% (active)
CC1=NN(c2ccc(Cl)cc2)CC1(C)N=O (stereo not given)	83.9%	40.1%	68.5%	78.3%	32.7%	94.9	101%	91%	90%	64.9%	27.4%	28.3%	75.7%	97.9%	91.5%	91.9%	95.4%	88.2%	28.1%	90.4%
CCOC(=O)Cn1c(=O)c2c3ccccc3n(C)c2n2nnc(-c3ccccc3)c12	91.8%	32.8%	93.5%	79.7%	119%	91	115%	91.1%	109%	88.1%	114%	89.1%	105%	115%	87.8%	76.1%	74.1%	72.8%	86.2%	86.6%
CCOC(=O)c1c(NC(=O)c2ccc(C(C)(C)C)cc2)sc2cc(O)ccc12	97.7%	43.4%	98.7%	110%	115%	102	105%	90.9%	97.3%	86.6%	70.3%	80.6%	104%	111%	96.9%	105%	98.1%	101%	87%	99.1%
